# Laboratory results from PMC7862700, “An all-to-all approach to the identification of sequence-specific readers for epigenetic DNA modifications on cytosine”.
# Assays:
# Test in all cases: DAPPL (digital affinity profiling via proximity ligation, sequencing); 10 mM Tris-HCl pH 7.5, 50 mM NaCl, 1 mM DTT, 4% glycerol, room temperature, 30 min; GST-TFs on glutathione beads, 16-mer random dsDNA library, 0.1% formaldehyde crosslink after washing; high values mean tight binding
# FLI1 = target: T1, FLI1 (Homo sapiens, UniProt Q01543 1-452); conditions: protein: recombinant; tags: N-terminal GST; dsDNA, one strand shown
# T1 sequence: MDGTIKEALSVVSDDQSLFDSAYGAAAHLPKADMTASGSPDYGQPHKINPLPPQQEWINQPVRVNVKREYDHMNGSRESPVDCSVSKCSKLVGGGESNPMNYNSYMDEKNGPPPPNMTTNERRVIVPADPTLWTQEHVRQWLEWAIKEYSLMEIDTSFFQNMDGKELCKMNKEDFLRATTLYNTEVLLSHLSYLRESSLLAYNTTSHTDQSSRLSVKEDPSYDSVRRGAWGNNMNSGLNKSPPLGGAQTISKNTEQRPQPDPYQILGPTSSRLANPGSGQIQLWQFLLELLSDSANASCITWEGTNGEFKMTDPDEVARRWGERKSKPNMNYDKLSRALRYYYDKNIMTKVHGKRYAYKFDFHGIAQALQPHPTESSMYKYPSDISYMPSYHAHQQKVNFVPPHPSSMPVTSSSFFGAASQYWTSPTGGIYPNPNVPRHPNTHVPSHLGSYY
# How it was run: (§1)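 After expression in yeast as GST fusions, human transcription factors were bound to glutathione beads, DNA-barcoded and mixed with a tag-only sample. The pools were incubated with 200 nmole of a 16-mer random double-stranded DNA library in Tris/NaCl/DTT/glycerol buffer (30 min, room temperature), washed and crosslinked with 0.1% formaldehyde. Proximity ligation with BsaI/T4 ligase ran for 1 h at 37 °C, before PCR amplification and sequencing on an Illumina NextSeq500. Binding signal is a hexamer's read frequency for a factor divided by its frequency for the tag-only sample.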
# ELK1 = target: T2, ELK1 (Homo sapiens, UniProt P19419 1-428); conditions: protein: recombinant; tags: N-terminal GST; dsDNA, one strand shown
# T2 sequence: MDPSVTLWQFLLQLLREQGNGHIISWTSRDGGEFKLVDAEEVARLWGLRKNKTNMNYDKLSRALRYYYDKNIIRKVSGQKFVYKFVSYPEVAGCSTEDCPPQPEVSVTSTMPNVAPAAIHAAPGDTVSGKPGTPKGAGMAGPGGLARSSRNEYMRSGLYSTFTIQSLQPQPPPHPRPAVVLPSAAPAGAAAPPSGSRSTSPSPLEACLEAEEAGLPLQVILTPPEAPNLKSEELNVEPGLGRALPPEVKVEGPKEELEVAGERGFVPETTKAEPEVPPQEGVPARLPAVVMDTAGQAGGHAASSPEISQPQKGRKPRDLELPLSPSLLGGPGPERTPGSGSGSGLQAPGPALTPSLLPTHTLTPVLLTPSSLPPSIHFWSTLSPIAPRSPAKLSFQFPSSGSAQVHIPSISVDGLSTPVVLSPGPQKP
# How it was run: as §1
# GABPA = target: T3, GABPA (Homo sapiens, UniProt Q06546 1-454); conditions: protein: recombinant; tags: N-terminal GST; dsDNA, one strand shown
# T3 sequence: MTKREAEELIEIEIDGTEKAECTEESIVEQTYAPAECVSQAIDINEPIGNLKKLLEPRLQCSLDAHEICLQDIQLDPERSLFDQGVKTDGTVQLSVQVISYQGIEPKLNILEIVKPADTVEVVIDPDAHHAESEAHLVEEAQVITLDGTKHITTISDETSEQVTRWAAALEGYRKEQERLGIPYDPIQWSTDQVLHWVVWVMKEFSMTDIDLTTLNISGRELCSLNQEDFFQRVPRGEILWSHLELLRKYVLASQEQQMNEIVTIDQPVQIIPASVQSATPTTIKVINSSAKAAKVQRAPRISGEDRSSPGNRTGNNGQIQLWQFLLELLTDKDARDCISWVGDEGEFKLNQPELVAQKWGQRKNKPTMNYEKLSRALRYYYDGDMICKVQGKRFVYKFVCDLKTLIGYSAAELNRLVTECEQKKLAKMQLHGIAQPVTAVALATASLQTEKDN
# How it was run: as §1
# ERG = target: T4, ERG (Homo sapiens, UniProt P11308 1-479); conditions: protein: recombinant; tags: N-terminal GST; dsDNA, one strand shown
# T4 sequence: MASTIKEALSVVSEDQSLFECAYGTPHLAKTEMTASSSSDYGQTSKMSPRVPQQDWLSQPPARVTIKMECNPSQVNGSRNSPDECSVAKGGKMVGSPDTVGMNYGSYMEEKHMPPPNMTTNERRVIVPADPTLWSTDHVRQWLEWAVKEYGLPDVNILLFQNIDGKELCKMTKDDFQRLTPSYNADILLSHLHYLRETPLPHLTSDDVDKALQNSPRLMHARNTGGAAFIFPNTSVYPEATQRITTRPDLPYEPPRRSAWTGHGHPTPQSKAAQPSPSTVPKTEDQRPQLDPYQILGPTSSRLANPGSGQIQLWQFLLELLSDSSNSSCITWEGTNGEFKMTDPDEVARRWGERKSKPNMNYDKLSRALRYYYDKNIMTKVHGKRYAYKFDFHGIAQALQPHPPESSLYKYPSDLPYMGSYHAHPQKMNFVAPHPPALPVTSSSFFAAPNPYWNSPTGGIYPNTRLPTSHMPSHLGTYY
# How it was run: as §1
# ELF1 = ELF1 (Homo sapiens, UniProt P32519 1-619); conditions: protein: recombinant; tags: N-terminal GST; dsDNA, one strand shown
# Chain of ELF1 (P32519 whole entry): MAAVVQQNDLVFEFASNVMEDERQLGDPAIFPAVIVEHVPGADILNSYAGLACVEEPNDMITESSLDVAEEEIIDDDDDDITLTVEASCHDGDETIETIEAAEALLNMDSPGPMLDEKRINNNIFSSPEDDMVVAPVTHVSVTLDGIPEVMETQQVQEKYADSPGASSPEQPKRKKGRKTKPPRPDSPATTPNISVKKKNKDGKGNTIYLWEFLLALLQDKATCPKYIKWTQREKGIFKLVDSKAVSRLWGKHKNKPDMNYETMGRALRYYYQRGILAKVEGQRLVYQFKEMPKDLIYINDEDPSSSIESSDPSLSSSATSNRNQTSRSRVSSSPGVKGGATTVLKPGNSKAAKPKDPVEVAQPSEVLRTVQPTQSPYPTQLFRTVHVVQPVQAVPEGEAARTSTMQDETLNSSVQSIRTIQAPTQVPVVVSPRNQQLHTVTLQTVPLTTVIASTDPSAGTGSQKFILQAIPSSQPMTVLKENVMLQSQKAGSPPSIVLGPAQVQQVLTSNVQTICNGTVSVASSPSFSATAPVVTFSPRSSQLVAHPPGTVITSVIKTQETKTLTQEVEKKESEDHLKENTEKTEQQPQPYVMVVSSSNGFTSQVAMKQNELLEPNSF
# How it was run: as §1
# EHF = target: T5, EHF (Homo sapiens, UniProt Q9NZC4 1-300); conditions: protein: recombinant; tags: N-terminal GST; dsDNA, one strand shown
# T5 sequence: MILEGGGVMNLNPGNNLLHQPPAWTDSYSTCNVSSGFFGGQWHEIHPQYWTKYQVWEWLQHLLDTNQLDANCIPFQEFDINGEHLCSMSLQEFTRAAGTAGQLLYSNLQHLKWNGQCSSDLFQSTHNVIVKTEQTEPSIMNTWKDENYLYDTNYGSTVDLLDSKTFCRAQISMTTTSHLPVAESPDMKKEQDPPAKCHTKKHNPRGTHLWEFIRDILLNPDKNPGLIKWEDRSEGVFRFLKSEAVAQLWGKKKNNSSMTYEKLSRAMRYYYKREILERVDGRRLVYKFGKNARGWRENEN
# How it was run: as §1
# SPI1 = SPI1 (Homo sapiens, UniProt P17947 1-270); conditions: protein: recombinant; tags: N-terminal GST; dsDNA, one strand shown
# How it was run: as §1
# SPIB = SPIB (Homo sapiens, UniProt Q01892 1-262); conditions: protein: recombinant; tags: N-terminal GST; dsDNA, one strand shown
# Chain of SPIB (Q01892 whole entry): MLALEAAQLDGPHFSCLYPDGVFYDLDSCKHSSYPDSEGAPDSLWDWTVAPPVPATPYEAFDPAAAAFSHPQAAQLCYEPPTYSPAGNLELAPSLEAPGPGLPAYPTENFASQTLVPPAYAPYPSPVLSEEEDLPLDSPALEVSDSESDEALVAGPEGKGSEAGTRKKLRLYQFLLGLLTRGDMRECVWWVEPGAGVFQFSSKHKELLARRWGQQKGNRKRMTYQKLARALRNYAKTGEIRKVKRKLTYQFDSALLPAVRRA
# How it was run: as §1
# ELK3 = target: T6, ELK3 (Homo sapiens, UniProt P41970 1-407); conditions: protein: recombinant; tags: N-terminal GST; dsDNA, one strand shown
# T6 sequence: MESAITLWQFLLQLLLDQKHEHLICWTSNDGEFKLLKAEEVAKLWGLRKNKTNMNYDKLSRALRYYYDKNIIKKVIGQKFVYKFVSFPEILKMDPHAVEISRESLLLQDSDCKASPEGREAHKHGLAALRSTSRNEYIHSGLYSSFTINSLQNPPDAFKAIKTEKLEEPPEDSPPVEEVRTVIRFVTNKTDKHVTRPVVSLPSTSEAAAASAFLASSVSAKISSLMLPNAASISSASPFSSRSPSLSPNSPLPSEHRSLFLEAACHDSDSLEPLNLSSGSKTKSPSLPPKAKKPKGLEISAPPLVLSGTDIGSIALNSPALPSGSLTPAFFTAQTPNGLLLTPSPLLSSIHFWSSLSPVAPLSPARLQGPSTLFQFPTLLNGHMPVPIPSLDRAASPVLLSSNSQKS
# How it was run: as §1
# FEV = target: T7, FEV (Homo sapiens, UniProt Q99581 1-238); conditions: protein: recombinant; tags: N-terminal GST; dsDNA, one strand shown
# T7 sequence: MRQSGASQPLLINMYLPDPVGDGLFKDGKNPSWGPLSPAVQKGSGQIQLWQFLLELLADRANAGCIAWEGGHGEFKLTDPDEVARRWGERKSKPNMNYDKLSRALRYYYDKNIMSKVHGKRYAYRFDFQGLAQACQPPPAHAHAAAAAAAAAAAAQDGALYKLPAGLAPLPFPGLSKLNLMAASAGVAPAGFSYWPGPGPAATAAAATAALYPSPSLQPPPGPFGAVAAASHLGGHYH
# How it was run: as §1
# ETV5 = ETV5 (Homo sapiens, UniProt P41161 1-510); conditions: protein: recombinant; tags: N-terminal GST; dsDNA, one strand shown
# Chain of ETV5 (P41161 whole entry): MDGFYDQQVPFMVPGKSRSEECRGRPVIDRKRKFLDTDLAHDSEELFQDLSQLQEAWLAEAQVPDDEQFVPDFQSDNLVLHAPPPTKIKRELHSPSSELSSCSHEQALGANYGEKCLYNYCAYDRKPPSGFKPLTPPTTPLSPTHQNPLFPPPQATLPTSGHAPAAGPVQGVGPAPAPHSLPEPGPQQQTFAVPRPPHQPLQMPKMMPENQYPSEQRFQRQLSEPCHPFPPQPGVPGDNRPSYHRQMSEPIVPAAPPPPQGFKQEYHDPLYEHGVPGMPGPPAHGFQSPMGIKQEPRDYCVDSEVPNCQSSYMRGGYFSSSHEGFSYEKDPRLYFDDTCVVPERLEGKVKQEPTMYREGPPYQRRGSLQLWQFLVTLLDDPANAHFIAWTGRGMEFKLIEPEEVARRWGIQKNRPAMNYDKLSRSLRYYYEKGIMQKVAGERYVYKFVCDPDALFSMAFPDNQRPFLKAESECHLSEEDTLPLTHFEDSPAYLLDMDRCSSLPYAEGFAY
# How it was run: as §1
# HSF1 = HSF1 (Homo sapiens, UniProt Q00613 1-529); conditions: protein: recombinant; tags: N-terminal GST; chain copies: 3; dsDNA, one strand shown
# Chain of HSF1 (Q00613 whole entry): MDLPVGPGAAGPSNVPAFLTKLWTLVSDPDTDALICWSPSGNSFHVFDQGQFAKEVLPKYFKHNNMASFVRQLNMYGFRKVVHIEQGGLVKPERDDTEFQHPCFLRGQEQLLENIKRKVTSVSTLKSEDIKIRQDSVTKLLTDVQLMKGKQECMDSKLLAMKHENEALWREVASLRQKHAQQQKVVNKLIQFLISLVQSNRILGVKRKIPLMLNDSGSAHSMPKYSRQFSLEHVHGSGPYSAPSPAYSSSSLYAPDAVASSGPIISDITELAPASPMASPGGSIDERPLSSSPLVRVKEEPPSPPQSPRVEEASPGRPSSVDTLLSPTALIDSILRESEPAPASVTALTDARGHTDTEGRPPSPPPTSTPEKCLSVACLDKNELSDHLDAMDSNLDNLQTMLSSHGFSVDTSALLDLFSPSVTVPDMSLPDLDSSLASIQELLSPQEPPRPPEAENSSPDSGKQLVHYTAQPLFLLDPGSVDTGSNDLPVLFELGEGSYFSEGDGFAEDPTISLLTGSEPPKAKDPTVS
# How it was run: as §1
# SPIC = target: T8, SPIC (Homo sapiens, UniProt Q8N5J4 1-248); conditions: protein: recombinant; tags: N-terminal GST; dsDNA, one strand shown
# T8 sequence: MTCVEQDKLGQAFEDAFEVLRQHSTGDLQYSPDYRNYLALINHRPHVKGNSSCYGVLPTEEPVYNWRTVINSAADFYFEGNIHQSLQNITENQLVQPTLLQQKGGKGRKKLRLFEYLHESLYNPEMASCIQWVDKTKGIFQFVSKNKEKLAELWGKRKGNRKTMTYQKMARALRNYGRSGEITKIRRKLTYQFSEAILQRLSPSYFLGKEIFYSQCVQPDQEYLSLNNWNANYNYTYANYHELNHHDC
# How it was run: as §1
# ELF4 = ELF4 (Homo sapiens, UniProt Q99607 1-663); conditions: protein: recombinant; tags: N-terminal GST; dsDNA, one strand shown
# Chain of ELF4 (Q99607 whole entry): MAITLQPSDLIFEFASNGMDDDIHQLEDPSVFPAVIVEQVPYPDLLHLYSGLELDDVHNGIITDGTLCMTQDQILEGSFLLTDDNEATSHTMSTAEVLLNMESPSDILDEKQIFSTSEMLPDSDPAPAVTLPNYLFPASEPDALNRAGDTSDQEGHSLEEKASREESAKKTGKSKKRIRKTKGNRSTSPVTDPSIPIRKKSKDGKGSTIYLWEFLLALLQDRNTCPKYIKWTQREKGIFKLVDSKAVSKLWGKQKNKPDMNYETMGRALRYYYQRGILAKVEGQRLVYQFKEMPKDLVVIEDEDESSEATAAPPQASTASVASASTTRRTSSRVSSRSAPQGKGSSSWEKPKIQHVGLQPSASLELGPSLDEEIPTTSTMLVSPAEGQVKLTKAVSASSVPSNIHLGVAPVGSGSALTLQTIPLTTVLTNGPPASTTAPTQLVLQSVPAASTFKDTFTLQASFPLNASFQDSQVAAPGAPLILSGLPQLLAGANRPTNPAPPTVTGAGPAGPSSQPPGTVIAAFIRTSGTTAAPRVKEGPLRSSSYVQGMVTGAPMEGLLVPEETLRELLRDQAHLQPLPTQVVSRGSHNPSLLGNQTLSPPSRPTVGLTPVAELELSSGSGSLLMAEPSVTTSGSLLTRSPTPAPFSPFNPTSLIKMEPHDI
# How it was run: as §1
# ELK4 = target: T9, ELK4 (Homo sapiens, UniProt P28324-2 1-405); conditions: protein: recombinant; tags: N-terminal GST; dsDNA, one strand shown
# T9 sequence: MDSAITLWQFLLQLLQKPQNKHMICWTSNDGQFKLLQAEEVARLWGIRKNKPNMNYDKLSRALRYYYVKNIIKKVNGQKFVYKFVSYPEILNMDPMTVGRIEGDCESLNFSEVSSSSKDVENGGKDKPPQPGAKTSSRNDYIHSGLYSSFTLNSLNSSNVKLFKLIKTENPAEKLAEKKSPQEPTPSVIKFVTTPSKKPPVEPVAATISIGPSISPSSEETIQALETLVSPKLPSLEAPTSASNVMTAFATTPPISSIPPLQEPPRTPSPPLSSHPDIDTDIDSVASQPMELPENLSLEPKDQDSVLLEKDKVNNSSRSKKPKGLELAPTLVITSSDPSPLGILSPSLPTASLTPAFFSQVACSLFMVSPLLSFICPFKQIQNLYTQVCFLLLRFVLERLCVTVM
# How it was run: as §1
# ETV2 = target: T10, ETV2 (Homo sapiens, UniProt O00321 1-342); conditions: protein: recombinant; tags: N-terminal GST; dsDNA, one strand shown
# T10 sequence: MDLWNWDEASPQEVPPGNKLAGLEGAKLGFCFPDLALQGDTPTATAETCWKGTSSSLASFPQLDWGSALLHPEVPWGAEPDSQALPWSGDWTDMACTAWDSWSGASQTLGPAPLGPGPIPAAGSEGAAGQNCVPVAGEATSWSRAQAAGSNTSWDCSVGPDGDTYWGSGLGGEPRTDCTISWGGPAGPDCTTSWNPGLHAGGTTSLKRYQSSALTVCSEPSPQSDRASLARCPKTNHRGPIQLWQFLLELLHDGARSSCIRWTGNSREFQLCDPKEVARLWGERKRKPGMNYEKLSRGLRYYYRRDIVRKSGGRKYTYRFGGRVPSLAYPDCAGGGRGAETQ
# How it was run: as §1
# ELF3 = target: T11, ELF3 (Homo sapiens, UniProt P78545 1-371); conditions: protein: recombinant; tags: N-terminal GST; dsDNA, one strand shown
# T11 sequence: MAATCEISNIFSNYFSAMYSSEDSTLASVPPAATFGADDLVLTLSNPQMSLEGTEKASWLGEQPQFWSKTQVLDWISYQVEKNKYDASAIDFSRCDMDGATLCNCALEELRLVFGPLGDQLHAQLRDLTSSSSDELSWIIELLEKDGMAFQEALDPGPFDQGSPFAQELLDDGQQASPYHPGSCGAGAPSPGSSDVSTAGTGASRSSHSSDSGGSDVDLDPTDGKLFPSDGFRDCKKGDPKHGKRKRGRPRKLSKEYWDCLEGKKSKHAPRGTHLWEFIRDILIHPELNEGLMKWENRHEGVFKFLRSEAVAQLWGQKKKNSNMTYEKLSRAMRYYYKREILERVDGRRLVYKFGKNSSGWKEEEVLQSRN
# How it was run: as §1
# CRX = CRX (Homo sapiens, UniProt O43186 1-299); conditions: protein: recombinant; tags: N-terminal GST; dsDNA, one strand shown
# Chain of CRX (O43186 whole entry): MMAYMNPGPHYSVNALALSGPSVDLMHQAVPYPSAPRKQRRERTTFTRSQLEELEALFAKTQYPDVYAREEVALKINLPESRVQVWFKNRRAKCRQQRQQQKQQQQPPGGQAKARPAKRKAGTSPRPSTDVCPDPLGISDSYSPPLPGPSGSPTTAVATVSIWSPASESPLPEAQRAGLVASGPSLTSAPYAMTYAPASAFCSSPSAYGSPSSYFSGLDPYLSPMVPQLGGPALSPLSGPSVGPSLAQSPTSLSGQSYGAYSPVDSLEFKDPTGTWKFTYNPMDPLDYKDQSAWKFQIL
# How it was run: as §1
# ETV1 = ETV1 (Homo sapiens, UniProt P50549 1-477); conditions: protein: recombinant; tags: N-terminal GST; dsDNA, one strand shown
# Chain of ETV1 (P50549 whole entry): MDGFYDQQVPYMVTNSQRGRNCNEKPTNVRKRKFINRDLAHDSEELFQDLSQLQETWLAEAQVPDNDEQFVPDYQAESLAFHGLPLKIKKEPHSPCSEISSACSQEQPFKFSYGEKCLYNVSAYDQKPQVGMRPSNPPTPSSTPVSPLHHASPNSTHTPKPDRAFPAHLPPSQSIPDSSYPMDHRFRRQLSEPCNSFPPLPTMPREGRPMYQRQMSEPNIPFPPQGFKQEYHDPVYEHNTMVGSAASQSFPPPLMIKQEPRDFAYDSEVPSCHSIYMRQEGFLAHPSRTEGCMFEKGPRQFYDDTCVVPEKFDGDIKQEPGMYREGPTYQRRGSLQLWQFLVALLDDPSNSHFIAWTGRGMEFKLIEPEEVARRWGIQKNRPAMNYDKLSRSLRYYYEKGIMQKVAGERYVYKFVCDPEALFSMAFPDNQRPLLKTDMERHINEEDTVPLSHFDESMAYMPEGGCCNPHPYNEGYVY
# How it was run: as §1
sequence,measurement,setting,value
AATACG,binding signal,FLI1,"1.11 fold enrichment (6-mer frequency, TF over GST control)"
same,binding signal,ELK1,"1.19 fold enrichment (6-mer frequency, TF over GST control)"
same,binding signal,GABPA,"1.24 fold enrichment (6-mer frequency, TF over GST control)"
same,binding signal,ERG,"1.22 fold enrichment (6-mer frequency, TF over GST control)"
same,binding signal,ELF1,"1.12 fold enrichment (6-mer frequency, TF over GST control)"
same,binding signal,EHF,"1.18 fold enrichment (6-mer frequency, TF over GST control)"
same,binding signal,SPI1,"1.32 fold enrichment (6-mer frequency, TF over GST control)"
same,binding signal,SPIB,"1.25 fold enrichment (6-mer frequency, TF over GST control)"
same,binding signal,ELK3,"1.26 fold enrichment (6-mer frequency, TF over GST control)"
same,binding signal,FEV,"1.19 fold enrichment (6-mer frequency, TF over GST control)"
same,binding signal,ETV5,"1.27 fold enrichment (6-mer frequency, TF over GST control)"
same,binding signal,HSF1,"1.26 fold enrichment (6-mer frequency, TF over GST control)"
same,binding signal,SPIC,"1.17 fold enrichment (6-mer frequency, TF over GST control)"
same,binding signal,ELF4,"1.29 fold enrichment (6-mer frequency, TF over GST control)"
same,binding signal,ELK4,"1.02 fold enrichment (6-mer frequency, TF over GST control)"
same,binding signal,ETV2,"1.19 fold enrichment (6-mer frequency, TF over GST control)"
same,binding signal,ELF3,"1.24 fold enrichment (6-mer frequency, TF over GST control)"
same,binding signal,CRX,"1.36 fold enrichment (6-mer frequency, TF over GST control)"
same,binding signal,ETV1,"1.28 fold enrichment (6-mer frequency, TF over GST control)"
